Inconclusive results are not listed. The source made the active and inactive calls. The call rests on the fitted dose curve; in most records, active means well fitted inhibition curve with a large enough effect in the repeat runs; inconclusive means weak or mixed curves; inactive means no such curve, though single readings can be large or run the other way.
Assay: qHTS assay to identify small molecule antagonists of the estrogen related receptor (ERR) signaling pathway from Tox21 library (AID 1224848); further: nearly all actives have a fitted effect of over 50% in size
Details: ERR reporter cell line, luciferase antagonist mode, 18 h; series mostly up to 92.4 µM; activity, negative = inhibition: at the top concentration
Source text: U.S. Tox21 Program National Center for Advancing Translational Sciences [NCATS] NIH Chemical Genomics Center [NCGC] U.S. Environmental Protection Agency [EPA] National Institutes of Environmental Health Sciences [NIEHS] National Toxicology Program [NTP] U.S. Food and Drug Administration [FDA] Tox21 Assay Overview: Estrogen related receptors (ERRs), the first orphan nuclear receptors discovered, play an important role in the control of cellular energy metabolism. ERRs are required for high-energy production in response to the environmental challenges. ERR-alpha was also identified as an adverse marker for breast cancer progression; ERR-alpha-positive tumors have a poor prognosis. To screen and to identify environmental compounds that perturb the ERR signaling pathways could provide valuable information for potential therapeutic or preventive measures in the treatment of metabolic disease. For identifying ERR antagonists, ERR cell line (provided by NTP) has been used to screen Tox21 10K library.
Tox21 Assay Protocol Summary: The ERR cells were dispensed at 2,000 cells/5 ul/well in 1536-well white plates using a Multidrop dispenser. After the assay plates were incubated at a 37 C/5% CO2 incubator for 6 hours, 23 nL of compounds dissolved in DMSO, positive and negative controls or DMSO only was transferred to the assay plate by a pin tool. The plates were incubated at 37 C for 18 hours. 4 ul/well of One-Glo reagent was added into the assay plates using a Flying Reagent Dispenser. After 30-minute incubation at room temperature, the luminescence intensity in the plates was measured using a ViewLux plate reader.
On the % scale 0 is the no-effect control and ±100 the full control effect; potency means the concentration at half of the fitted maximal effect.

Q: For `COCC(=O)N(c1c(C)cccc1C)N1CCOC1=O`, which “activity, negative = inhibition” value is on record?
A: The value was 2.48% (inactive).

Q: Which “activity, negative = inhibition” value does the source give for `CCCCN(CCCCO)N=O` here?
A: Its value is -12.6% (inactive).

Q: Which “activity, negative = inhibition” value does the source give for `ClCCOCOCCCl` here?
A: The value was -2.2% (inactive).

Q: With `COP(=S)(OC)Oc1c(Cl)cc(C)cc1Cl` as the compound, how does the “activity, negative = inhibition” value read?
A: The value was 3.76% (inactive).

Q: Which “activity, negative = inhibition” value does the source give for `CCOC(=O)C1(c2ccccc2)CCN(CCc2ccc(N)cc2)CC1` here?
A: Its value is -20.8% [at 42.5 µM] (inactive).

Q: Which “activity, negative = inhibition” value does the source give for `CCOC(=O)NC(=S)Nc1ccccc1NC(=S)NC(=O)OCC` here?
A: The value was 18.4% (inactive).

Q: Which Potency does the source give for `C=CCC1=C(C)[C@@H](OC(=O)[C@@H]2[C@@H](C=C(C)C)C2(C)C)CC1=O` here?
A: The Potency was 21.7 µM (active).

Q: For `O=C(Nc1ccccc1)N(Cc1ccc(Cl)cc1)C1CCCC1`, which Potency is on record?
A: The Potency was 54.5 µM (active).

Q: Which “activity, negative = inhibition” value does the source give for `ClCCCN1CCN(c2cccc(Cl)c2)CC1` here?
A: Its value is -6.65% [at 42.5 µM] (inactive).

Q: For `COC(=O)COc1ccc(Cl)cc1Cl`, which “activity, negative = inhibition” value is on record?
A: The value was 13.2% (inactive).

Q: Which “activity, negative = inhibition” value does the source give for `ClC(Br)Br` here?
A: Its value is 2.04% (inactive).

Q: For `CC1=C(C(=O)O)N2C(=O)[C@@H](N)[C@H]2SC1`, which activity, negative = inhibition is on record?
A: The activity, negative = inhibition was 6% [at 19 µM] (inactive).

Q: For `C[N+](=O)[O-]`, which “activity, negative = inhibition” value is on record?
A: Its value is 8.38% (inactive).

Q: Which “activity, negative = inhibition” value does the source give for `CCN(CC)CCOC(=O)C(C)(c1ccccc1)c1ccccc1` here?
A: The value was 0.616% [at 42.5 µM] (inactive).

Q: Which “activity, negative = inhibition” value does the source give for `CN1CCC(O)(c2ccc(F)cc2)C(C(=O)c2ccc(F)cc2)C1` (stereo not given) here?
A: Its value is 0.671% [at 42.5 µM] (inactive).

Q: For `CCNc1nc(NC(C)C)nc(OC)n1`, which “activity, negative = inhibition” value is on record?
A: The value was -1.31% (inactive).

Q: Which “activity, negative = inhibition” value does the source give for `COc1cc(OC)nc(NC(=O)NS(=O)(=O)c2ncccc2OCC(F)(F)F)n1` here?
A: Its value is 22.6% (inactive).

Q: Which Potency does the source give for `Fc1ccc(C2(Cn3cncn3)OC2c2ccccc2Cl)cc1` (stereo not given) here?
A: Its Potency is 48.6 µM (active).

Q: Which “activity, negative = inhibition” value does the source give for `CCS(=O)(=O)C(C)(C)S(=O)(=O)CC` here?
A: Its value is 6.7% [at 42.5 µM] (inactive).

Q: Which “activity, negative = inhibition” value does the source give for `COC(=O)c1c(C(F)F)nc(C(F)(F)F)c(C2=NCCS2)c1CC(C)C` here?
A: The value was 3.95% (inactive).

Q: With `CC1=NNC(=O)N(/N=C/c2cccnc2)C1` as the compound, how does the “activity, negative = inhibition” value read?
A: The value was -0.969% (inactive).

Q: Which “activity, negative = inhibition” value does the source give for `CCOC(=O)CP(=O)(OCC)OCC` here?
A: The value was 5.29% (inactive).

Q: With `CCC(Cl)[N+](=O)[O-]` (stereo not given) as the compound, how does the “activity, negative = inhibition” value read?
A: Its value is -10.4% (inactive).

Q: Which “activity, negative = inhibition” value does the source give for `N#Cc1c(Cl)cccc1Cl` here?
A: The value was 8.85% (inactive).

Q: For `C=C(C)[C@@H]1CC=C(C=O)CC1`, which “activity, negative = inhibition” value is on record?
A: Its value is -9.01% (inactive).

Q: With `C1CCC(C2CCCCC2)CC1` as the compound, how does the “activity, negative = inhibition” value read?
A: Its value is -8.33% (inactive).

Q: With `CCC(C)(C)c1cc(-n2nc3ccccc3n2)c(O)c(C(C)(C)CC)c1` as the compound, how does the Potency read?
A: Its Potency is 39.2 µM (active).

Q: With `Cc1cc(C)nc(Nc2ccccc2)n1` as the compound, how does the “activity, negative = inhibition” value read?
A: Its value is 29.3% (inactive).

Q: With `CCCSP(=S)(OCC)Oc1ccc(Cl)cc1Cl` (stereo not given) as the compound, how does the “activity, negative = inhibition” value read?
A: Its value is -0.91% (inactive).

Q: For `CC(Cl)(Cl)[N+](=O)[O-]`, which “activity, negative = inhibition” value is on record?
A: Its value is 2.94% (inactive).

Q: For `CCc1cc2c(s1)-n1c(C)nnc1CN=C2c1ccccc1Cl`, which “activity, negative = inhibition” value is on record?
A: The value was 39.1% [at 42.5 µM] (inactive).

Q: Which “activity, negative = inhibition” value does the source give for `CC1(C)C(=O)NC(=O)NC1=O` here?
A: Its value is -1.14% (inactive).

Q: For `N#CC(CCc1ccc(Cl)cc1)(Cn1cncn1)c1ccccc1` (stereo not given), which Potency is on record?
A: Its Potency is 17.2 µM (active).

Q: With `CS(=O)(=O)c1cc(C(F)(F)F)ccc1C(=O)c1cnoc1C1CC1` as the compound, how does the “activity, negative = inhibition” value read?
A: Its value is 12.6% (inactive).

Q: With `CC(=O)CCc1ccc2c(c1)OCO2` as the compound, how does the “activity, negative = inhibition” value read?
A: The value was -0.0352% (inactive).

Q: With `C[C@]12CC[C@H]3[C@@H](CCC4=CC(=O)CC[C@@]43C)[C@@H]1CC[C@@H]2C(=O)O` as the compound, how does the “activity, negative = inhibition” value read?
A: Its value is -12.7% [at 42.5 µM] (inactive).

Q: With `COc1cc(OC)nc(Sc2cccc(Cl)c2C(=O)O)n1` as the compound, how does the “activity, negative = inhibition” value read?
A: The value was -1.5% (inactive).

Q: With `CC1CCC(=O)O1` (stereo not given) as the compound, how does the “activity, negative = inhibition” value read?
A: The value was -10.2% (inactive).

Q: For `CNC(=O)Oc1ccccc1C1OCCO1`, which “activity, negative = inhibition” value is on record?
A: The value was 6.33% (inactive).

Q: Which Potency does the source give for `CC1(C(=O)Nc2ccc(O)c(Cl)c2Cl)CCCCC1` here?
A: The Potency was 61.1 µM (active).

— PubChem BioAssay (Tox21)
